# Screening data: PubChem, NMMLSC
# Compounds with a hit are over-represented: about 1.2% of the library has one in this group of screens.
# GSH fluor – GSH bead compound fluorescence profile; GSH beads flow cytometry, compound fluorescence 488/530 nm; stronger effect = higher value; fluorescence (KMESF) at 10 µM; 190,000 tested, 0.25% active; in the data active = fluorescence above about 89;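 note: glutathione beads carrying GST-tagged Bcl family fusion proteins plus one bare bead set; values are compound well signal with DMSO vehicle wells as background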
# Avidin fluor – compound fluoresces at 488/530 nm on avidin beads | 220,000 tested, 0.38% active | compound fluorescence 488/530 nm, flow cytometry; stronger effect = higher value | AID 1775 | fluorescence (KMESF) at 10 µM; in the data active = fluorescence above about 47
# RGS4-Gao reg – modulates binding of RGS4 to human Galphao; binding response (% of control), % at 10 µM; Multiplexed bead flow cytometry; actives lie on both sides; AID 1415; 220,000 tested, 0.33% active; P09471; in the data active = binding response below about 49% or above about 150%; inactive = in between;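 note: fluorescent Galphao activated with aluminum fluoride binding bead-coupled RGS4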
# Target sequence (P09471 whole entry, looked up): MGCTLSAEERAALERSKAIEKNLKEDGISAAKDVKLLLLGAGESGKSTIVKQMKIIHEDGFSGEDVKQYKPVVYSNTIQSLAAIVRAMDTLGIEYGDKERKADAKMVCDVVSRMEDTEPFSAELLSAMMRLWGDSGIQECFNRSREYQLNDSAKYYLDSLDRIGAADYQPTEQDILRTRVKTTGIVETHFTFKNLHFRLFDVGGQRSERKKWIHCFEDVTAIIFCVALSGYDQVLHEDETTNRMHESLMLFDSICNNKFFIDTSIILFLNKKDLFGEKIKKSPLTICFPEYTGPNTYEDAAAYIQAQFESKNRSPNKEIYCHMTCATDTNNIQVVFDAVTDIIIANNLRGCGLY
# RGS16-Gao – regulators of human RGS16-Galphao interaction | binding response (% of control), % at 10 µM | 220,000 tested, 0.38% active | bead-based flow cytometry RGS16-Galphao binding, fluorescence; actives lie on both sides | O15492+P09471; call rule not given here;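 note: Galphao activated by GDP with aluminum fluoride before binding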
# RGS8-Gao reg – modulates binding of RGS8 to human Galphao. P09471. multiplexed bead flow cytometry; actives lie on both sides. response (percent of control binding), % at 10 µM. 220,000 tested, 0.34% active; in the data active = response below about 60% or above about 140%; inactive = in between;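 note: Galphao activated as the GDP aluminium fluoride complex binding bead-coupled RGS8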
# RGS7-Gao reg – modulates binding of RGS7 to human Galphao. P09471. Multiplexed bead flow cytometry; actives lie on both sides. binding response (% of control), % at 10 µM. 220,000 tested, 0.35% active. AID 1439; in the data active = binding response below about 49% or above about 150%; inconclusive = no clear call, values can overlap the other calls; inactive = in between;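 note: fluorescent Galphao held in activated GDP-AlF4 state binding bead-coupled RGS7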
# Numbers without * were called inactive; u = inconclusive; x = not tested or not shown; + = active, no number; ! = a repeat was not active; [ ] = remark or other dose.
SMILES,GSH fluor,Avidin fluor,RGS4-Gao reg,RGS16-Gao,RGS8-Gao reg,RGS7-Gao reg
CC(C)(C)NC(=S)NCc1ccncc1,17,7,104,108,104,103
COc1ccc(N(CC(=O)NC2CCCCC2)C(=O)CCCC(=O)Nc2ccccn2)c(OC)c1,14,84*,114,103,103,132
Cc1ccc2ccc(S(=O)(=O)n3nc(C)cc3C)cc2c1,27,54*,108,109,103,120
O=S(=O)(Nc1cccc(-c2nc3cccnc3s2)c1)c1ccc2c(c1)CCCC2,17,5,104,101,103,105
CN(C)S(=O)(=O)c1cccc(C(=O)OCC(=O)Nc2sccc2C#N)c1,33,-4,-59*,-63*,21*,-17*
NC(=O)c1oc2ccccc2c1NC(=O)c1ccccc1,259*,7,98,98,100,98
CCN1/C(=C/c2ccc3cc(C)ccc3[n+]2CC)Sc2ccccc21,7,11,169*[activator],110,110,225*[activator]
O=C(CCN1CCCCC1)Nc1ccc(Br)cc1,20,49*,104,103,102,108
C1COCCNCCOCCOCCOCCN1,10,3,104,105,102,102
Cc1ccsc1C(=O)OC1CCOC1=O (stereo unspecified),271*,7,94,97,96,89
CCOC(=O)C1(CCc2ccccc2)CCN(C(=O)C2CCCO2)CC1 (stereo unspecified),17,5,92,91,96,96
Cc1nnc(-c2cnn(-c3ccccc3)c2N)n1Cc1ccncc1,13,78*,105,106,100,122
Cc1cc(NC(=O)COC(=O)c2ccccc2[N+](=O)[O-])no1,12,11,100,103,101,u
CCc1nnc(NC(=O)CSc2nnc(CCc3nc4ccccc4[nH]3)n2C)s1,286*,7,99,103,99,99
CC(=O)Oc1ccc2c(c1)Oc1cc(OC(C)=O)ccc1C21OC(=O)c2ccccc21,200*,399*,581*[activator],888*[activator],165*[activator],628*[activator]
Cc1ccccc1N1C(S)=C(C#N)C(=O)NC12CCCCC2,9,15,100,103,101,102
CCNc1nc(NCC)nc(OCCOC(C)=O)n1,132*,5,93,67,88,97
COc1ccc(N(CC(=O)N/N=C/c2ccco2)S(=O)(=O)c2ccccc2)cc1Cl,x,8,105,102,102,u
Cc1cc(C)n(-c2n[nH]c(=O)c3ccccc23)n1,x,5,91,89,98,u
CC[n+]1c(/C=C2\C=C(C)CC(C)(C)C2)sc2ccccc21,29,11,98,91,94,105
Cc1noc(C)c1CSc1nnc2sc3ccccc3n12,4,7,105,107,104,104
Cc1cccc2sc(NC(=O)C3CCCO3)nc12 (stereo unspecified),25,33,101,105,102,99
C=CCn1c(SCC(=O)NC(=O)NCc2ccco2)nc2sc(CC)cc2c1=O,267*,5,89,100,101,90
CCCCOCC(O)Cn1c(C)nc2ccccc21 (stereo unspecified),261*,9,106,114,102,102
CC(C)Cn1c(=O)c2c(nc3n2CCCN3CCc2ccccc2)n(C)c1=O,257*,5,98,52,86,96
SMILES,GSH fluor,Avidin fluor,RGS4-Gao reg,RGS16-Gao,RGS8-Gao reg,RGS7-Gao reg
O=C(N/N=C\c1ccc(Cl)cc1)C1=NOC2COC3(CCN(c4ccc([N+](=O)[O-])cc4)CC3)OCC12 (stereo unspecified),x,17,105,107,101,u
O=C(c1ccco1)N1CCN(C(c2ccc(F)cc2)c2nnnn2Cc2cccs2)CC1 (stereo unspecified),260*,7,107,127,111,101
Nn1c(-c2ccccc2Cl)nnc1-c1ccccc1Cl,102*,8,119,108,106,113
Cc1c2cc(O)c(=O)cc-2oc2cc(O)c(O)cc12,x,6,25*!,90,31*!,-4.9*!
CCOC(=O)c1cnn(-c2ccc(C)cc2)c1N,255*,8,104,103,104,95
Cc1c(Cl)c(C(F)(F)F)nn1CC(=O)NCc1ccccc1,15,6,98,102,102,99
Cn1nc(-c2ccccc2)c(C(O)c2ccc(Cl)cc2)c1Cl (stereo unspecified),13,56*,100,103,99,108
COc1ccc(S(=O)(=O)N2CCC(C(=O)N3CCCCC3)CC2)cc1Cl,12,9,102,102,104,103
O=C(Cn1cc(C(F)(F)F)ccc1=O)Nc1cccc(S(=O)(=O)N2CCOCC2)c1,11,96*,106,99,101,136
O=C(N/N=C/c1cc(Cl)cc([N+](=O)[O-])c1O)c1ccccc1NS(=O)(=O)c1cccs1,x,11,103,107,104,u
N/C(=N\OC(=O)c1cccs1)c1ccccc1,5,51*,116,85,102,148
COc1ccc(CC(=O)Nc2nn(C)c3nc4c(C)cccc4cc23)cc1,x,11,92,96,99,u
C/C(=N/NC(=O)CCC(=O)Nc1cccc(Cl)c1)c1ccc(C)cc1,12,3,94,63,85,98
O=C(COc1ccc2c(c1)OCO2)NC12CC3CC(CC(C3)C1)C2,25,27,104,104,101,117
Cc1cc(Oc2ccccc2)nc(-c2ccccc2)n1,38,12,105,104,104,100
O=C(CSc1cccc2cccc(Cl)c12)NC1=NCCS1,11,12,101,102,104,u
CCOC(=O)c1cccc(-n2c(C)nc3ccccc3c2=O)c1,29,13,96,73,91,100
CCOc1ccc(OCC)c(NC(=O)C2CCCN(c3ncccn3)C2)c1 (stereo unspecified),264*,7,104,105,103,103
CCn1nnnc1SCC(=O)NC1CCCC1,14,7,90,95,94,91
COc1ccccc1C/C(N)=N/OC(=O)/C=C/c1ccccc1,21,11,101,100,99,99
COCCSc1nnc(NC(=O)c2ccc(OC)c([N+](=O)[O-])c2)s1,13,11,98,101,101,99
O=[N+]([O-])c1ccc(/C=N/Nc2nc(N3CCOCC3)nc(N3CCOCC3)n2)cc1,24,10,102,105,101,99
CC1SC(C)C(=O)N(CC(=O)NCc2ccc(F)cc2)C1=O (stereo unspecified),19,13,104,104,100,101
C/C(=N\NC(=O)c1sccc1-n1cccc1)c1cccs1,14,11,93,93,99,95
